# Compound activity deposited in PubChem BioAssay by National Center for Advancing Translational Sciences (NCATS).
# ATXN2 expr inh = Primary qHTS for Inhibitors of ATXN expression; HEK-293 ATXN2-luciferase reporter, luminescence, 24 h; Potency, µM (highest dose often 57 µM), for inactives: at the highest dose activity change, negative = inhibition, hits mostly inhibitors; 360,000 compounds, 0.72% hits; AID 1745845, 2022; also: % is scaled to controls: 0 for no effect and ±100 for the full control effect; nearly all actives have a fitted effect of over 55% in size
#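 qHTS (up to 57 uM final) was run with 24 h compound exposure of reporter cells at 37 °C. Each well was multiplexed: SteadyGlo luminescence measured ATXN2-luciferase expression after a fluorogenic Gly-Phe-AFC viability readout (25 uM final).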
# HepG2 viability = qHTS for Inhibitors of TGF-b: Cytotox Counterscreen; HepG2 CAGA-GFP viability, ATP luminescence, 18 h; Potency, µM (series often up to 46.1 µM), without a hit: top-dose activity change, negative = cytotoxicity, hits mostly cytotoxic; 410,000 compounds, 0.76% hits; AID 588856, 2011
#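 HepG2 CAGA-GFP cells (1000/well, DMEM with 1% FBS) received compound, then TGF-beta at 500 pg/mL final, and were incubated 18 hours at 37 degrees C. Viability was read by CellTiter-Glo luminescence. Media-only wells were set as complete cell-killing and DMSO as no toxicity.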
# Gal4-VP16 FLuc = VP16 counterscreen qHTS for inhibitors of ROR gamma transcriptional activity; Drosophila S2 Gal4-VP16 UAS-luciferase, luminescence, 20 h; Potency, µM (highest dose often 53.6 µM), without a hit: top-dose activity, negative = inhibition, usual class: inhibitors; 310,000 compounds, 3.5% hits; AID 2546, 2010;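 also: Gal4-VP16 expression switched on by copper sulfate through the metallothionein promoter; % is scaled to controls: 0 for no effect and ±100 for the full control effect; nearly all actives have a fitted effect of over 50% in size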
# RORg inh = qHTS for inhibitors of ROR gamma transcriptional activity | 310,000 compounds, 5.4% hits | Drosophila S2 Gal4-RORgamma UAS-luciferase reporter, 20 h | AID 2551, 2010 | Potency, µM (titrated, usually from 53.6 µM), inactives show at the highest dose activity change, negative = inhibition, actives largely listed as inhibitors | Nuclear receptor ROR-gamma (Mus musculus), P51450; also: % is scaled to controls: 0 for no effect and ±100 for the full control effect; nearly all actives have a fitted effect of over 60% in size
# Target sequence (P51450 whole entry, looked up, the tested form may be a part): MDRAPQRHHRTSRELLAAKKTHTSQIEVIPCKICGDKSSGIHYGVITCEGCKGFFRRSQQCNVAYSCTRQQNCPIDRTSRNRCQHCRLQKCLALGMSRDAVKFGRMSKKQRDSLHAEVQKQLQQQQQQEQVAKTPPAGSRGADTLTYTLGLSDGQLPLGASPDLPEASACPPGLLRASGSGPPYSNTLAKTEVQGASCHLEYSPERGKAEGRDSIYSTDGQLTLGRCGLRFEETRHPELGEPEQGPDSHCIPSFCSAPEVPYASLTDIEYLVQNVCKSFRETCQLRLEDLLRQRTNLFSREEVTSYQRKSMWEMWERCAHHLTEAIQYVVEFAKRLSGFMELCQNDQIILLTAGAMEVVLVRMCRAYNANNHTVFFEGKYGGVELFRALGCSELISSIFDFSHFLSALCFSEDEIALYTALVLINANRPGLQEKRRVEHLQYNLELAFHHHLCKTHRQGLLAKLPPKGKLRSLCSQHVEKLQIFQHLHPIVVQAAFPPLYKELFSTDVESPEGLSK
#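 Compounds are pin-transferred onto Drosophila Schneider cells expressing a copper-inducible Gal4–ROR gamma transactivation domain fusion. After 1 hr, copper sulfate is added to 700 uM final; luciferase is read 20 hr later.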
# S2 tox = Viability Counterscreen for Primary qHTS for Inhibitors of ATXN expression; 400,000 compounds, 0.49% hits; S2 cells (HEK-293 line with an ATXN2-luciferase reporter) viability, CellTiter-Fluor protease fluorescence, 24 h; AID 651635, 2014; Potency, µM (series often up to 56.7 µM), most hits filed as cytotoxic; also: nearly all actives have a fitted effect of over 40% in size
# TGFb inhibitor = qHTS for Inhibitors of TGF-b | Potency, µM (top dose mostly 46.1 µM), for the others: at the top dose activity, negative = inhibition, usual class: inhibitors | 410,000 compounds, 1.2% hits | HepG2 CAGA-GFP TGF-b/SMAD3 reporter, GFP fluorescence, 18 h; TGF-beta stimulated, 500 pg/mL final; also: % is scaled to controls: 0 for no effect and ±100 for the full control effect; nearly all actives have a fitted effect of over 65% in size
#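 HEPG2 CAGA-GFP, 1000 cells/well; 2 h settle, 37 C; cpd via pin tool; TGF-b 500 pg/mL final; 18 h, 37 C; GFP imaging ex488/em500-530; %Activity normalised to -TGF-b and +DMSO controls; CRC fit, curve class.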
# * marks the source's active call; other numbers are inactive results; i = inactive; u = inconclusive; x = not tested or not shown; ! = a repeat was not active; [ ] = remark or other dose. Hits are enriched below; roughly 6.1% of the tested compounds scored in any of these assays. Calls follow the shape of the dose curve; as a rule, active = well fitted curve in the direction sought with a large enough effect; inconclusive = small, poorly fitted or top-dose-only effect, or another doubt; inactive = no such curve, though single readings can be large; an effect the other way counts as inactive or inconclusive. Potency is read from the fitted curve at half-maximal effect.
SMILES,ATXN2 expr inh,HepG2 viability,Gal4-VP16 FLuc,RORg inh,S2 tox,TGFb inhibitor
O=C(Cn1c(=O)nc(-c2ccccc2)c2cc(Cl)ccc21)N1CCN(c2ccc(F)cc2)CC1,x,0%,x,x,x,-4%
O=C(Cc1ccc(Cl)cc1)Nc1ncc([N+](=O)[O-])s1,5%,-42%,u,u,i,-31%
COC(=O)c1ccccc1SC1CC(=O)N(c2ccccc2)C1=O (configuration not stated),10%,-9%,u,u,i,1%
CC(=O)Nc1ccc(S(=O)(=O)N2CCCc3ccccc32)cc1,-25%,-1%,0%,-19%,i,u
CNC(=O)c1[nH]cnc1C(=O)Nc1ccccc1OC,27%,-3%,16µM*,13µM*,i,u
CN(Cc1cccc(F)c1)C(=O)c1ccc(NS(=O)(=O)c2ccc3[nH]c(=O)[nH]c3c2)cc1,-15%,0.28µM*,x,x,i,-16%
CC(=O)Nc1cc(-c2nc3cc(Cl)ccc3o2)ccc1C,62%,-13%,x,x,i,-2%
Cc1ccc2nc(C3CCCCC3)c(Cc3ccccc3)n2c1,u,-63%,x,x,13µM*,u
Cc1ccc(S(=O)(=O)c2nc(-c3cccc(C)c3)oc2N2CCCCC2)cc1,0%,-31%,x,x,i,-18%
C/C(=N\NC(=S)NCc1ccccc1)c1ccc(Cl)s1,-1%,-7%,8.9µM*,1.4µM*,i,10%
Cc1c(C(=O)NN2CCCCC2)nn(-c2ccc(Cl)cc2Cl)c1-c1ccc(Cl)cc1,u,x,-13%,24%[10 µM],i,x
Cc1ccc(CC2S/C(=N/N=C/c3ccco3)NC2=O)cc1 (configuration not stated),6%,1%,11µM*,1.4µM*,i,1%
Cc1ccc(-c2cc(-c3ccccc3)c(C#N)c(N)n2)o1,4%,-48%,u,20µM*,i,40%
CN(Cc1nc2ccccc2n1C)c1ccccc1,2%,14%,u,11µM*,i,-11%
Cc1nc(N2CCCC2)ncc1C(=O)Nc1ccccc1,-2%,-4%,x,x,i,8%
COc1ccc(-c2noc(CCCC(=O)O)n2)cc1,4µM*,-5%,0.35µM*,0.32µM*,i,-10%
CC(C)N(Cc1ccccc1)C(=S)Nc1ccc(F)cc1,-11%,9%,-1%,-44%,i,2%
CC1=C(C(=O)Nc2cccnc2)C(c2cccc(F)c2)n2nc(SCc3ccccc3)nc2N1 (configuration not stated),1%,-2%,x,x,u,6%
COc1ccc(N2CCN(S(=O)(=O)CCNC(=O)COc3ccccc3F)CC2)cc1,x,1%,x,x,x,-5%
COc1cccc(NC(=O)c2ccc3c(c2)OCO3)c1,22%,-59%,-27%,-3%,i,-24%
NC(=S)NNC(=O)c1ccccc1,6%,-10%,22µM*,2.8µM*,i,-6%
O=[N+]([O-])c1ccc(N/N=C\c2cccn2-c2ccccc2)nc1,u,-3%,u,2.5µM*,i,u
CC(C)(C)c1ccc(/C=C/C(=O)Nc2ccc(S(N)(=O)=O)cc2)cc1,u,-105%,x,x,i,u
Cc1ccc(CN2CCSc3ccc(C(=O)N4CCN(c5cccc(C)c5C)CC4)cc32)cc1,0%,4%,x,x,u,-15%
COc1ccccc1/C=C/C(=O)OCC(=O)Nc1ccc(Cl)cn1,25µM*,-18%,-1%,-1%,i,-11%
O=C1CC(c2nnc(Cc3cccc(Cl)c3)o2)CN1c1ccccc1 (configuration not stated),-10%,-11%,x,x,i,-11%
